Screening results: PubChem BioAssay, Broad Institute
Most compounds without a hit are left out; they make up all but 8.1% or so of the library.
PD-1 reverse act: activators reversing PD-1 mediated T-cell inhibition. AID 2316. activation, % (concentration not given with the values). primary human CD4 T cells, PD-L1 beads, CellTiter-Glo 96 h. 29,000 tested, under 10 active; call rule not given here;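 further: 0% = median vehicle wells and 100% = positive control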
MITF inhib: blocks MITF activity; inhibition, % (test concentration not listed); AID 2240; TRPM1 promoter luciferase, luminescence, 24 h; 0.28% of 37,000 active; in the data active means inhibition above about 85%; inconclusive means no clear call, values can overlap the other calls; inactive means below about 68%;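 further: human melanocyte line stably carrying TRPM1 promoter luciferase reporter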
Hedgehog inh: blocks Sonic Hedgehog signaling; Shh-LIGHT2 Gli-luciferase reporter, 30 h; 2.1% of 22,000 active; inhibition, % (concentration not given with the values);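 active means mean inhibition across valid replicates above about 65%, limit read from the data; inconclusive means mean under the limit, yet half or more replicates past it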;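 further: pathway switched on by Shh-conditioned medium diluted 1 in 25 in low serum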
NOMO-1 viab: STK33 inhibitor candidate reducing NOMO-1 cell viability. NOMO-1 AML viability, CellTiter-Glo luminescence, 72 h. inhibition, % (concentration not given with the values). 7.5% of 37,000 active; in the data active means inhibition above about 80%; inconclusive means no clear call, values can overlap the other calls
* marks the source's active call; other numbers are inactive results.

`O=C(O)CCC(=O)c1ccc(-c2ccccc2)cc1` gave MITF inhib -29.7, Hedgehog inh -102.2 and NOMO-1 viab 2.1.
Screening NC(=O)c1ccccc1C(=O)c1ccccc1 returned PD-1 reverse act 6.9, MITF inhib 3.6, Hedgehog inh 41.9 and NOMO-1 viab 7.7.
For C[C@H]1CN([C@@H](C)CO)C(=O)c2cccc(NC(=O)c3cnccn3)c2O[C@@H]1CN(C)Cc1ccc(C(=O)Nc2ccccc2N)cc1 the results were PD-1 reverse act -2.3, MITF inhib 8.4 and NOMO-1 viab 107.8*.
`O=C(/C=C/Sc1ccccn1)c1ccccc1` gave PD-1 reverse act -2.9, MITF inhib 64.8, Hedgehog inh inconclusive and NOMO-1 viab 114.3*.
Screening COc1ccc(C)cc1S(=O)(=O)N(C)CC(=O)O returned PD-1 reverse act 1.2, MITF inhib 5.7 and NOMO-1 viab 12.7.
C[C@@H]1CN([C@H](C)CO)C(=O)c2cccc(NC(=O)c3ccc(-c4nccs4)cc3)c2O[C@@H]1CN(C)Cc1ccc(C(=O)Nc2ccccc2N)cc1 was read as PD-1 reverse act -3.9, MITF inhib 58.0 and NOMO-1 viab 142.1*.
For CCOC(=O)CC1=Nn2c(nnc2-c2cccs2)SC1 the results were PD-1 reverse act 1.9, MITF inhib 1.3, Hedgehog inh 15.9 and NOMO-1 viab -3.4.
Screening COc1ccc(S(=O)(=O)Nc2ccc3c(c2)CC(=O)N([C@H](C)CO)C[C@@H](C)[C@H](CN(C)Cc2ccccc2)O3)cc1 returned PD-1 reverse act 1.6, MITF inhib -10.9, Hedgehog inh 22.8 and NOMO-1 viab -10.2.
`CC1Oc2ccccc2OC1(O)c1ccc(Br)cc1` (stereo not given) gave PD-1 reverse act -0.5, MITF inhib 17.5, Hedgehog inh 16.9 and NOMO-1 viab 106.4*.
`C[C@H]1CN([C@@H](C)CO)C(=O)c2cccc(NC(=O)Nc3ccc(F)cc3)c2O[C@H]1CN(C)S(=O)(=O)c1ccc(Cl)cc1` gave PD-1 reverse act -5.7, MITF inhib 60.6, Hedgehog inh 108.0* and NOMO-1 viab 100.3*.
`C=CCc1ccc(O[C@@H]2O[C@H](CO)[C@@H](O)[C@H](O)[C@H]2O)c(O[C@@H]2O[C@H](CO)[C@@H](O)[C@H](O)[C@H]2O)c1` gave PD-1 reverse act -1.0, MITF inhib 9.8, Hedgehog inh -5.1 and NOMO-1 viab 120.0*.
`OC(COCc1ccccc1)Cn1c2ccccc2c2ccccc21` (stereo not given) gave PD-1 reverse act -2.5, MITF inhib 4.9, Hedgehog inh 11.3 and NOMO-1 viab 88.7*.
For C=CCn1c(-c2cccs2)nc(-c2ccccc2)c1-c1ccccc1 the results were PD-1 reverse act -5.4, MITF inhib 26.7, Hedgehog inh 23.7 and NOMO-1 viab 120.5*.
C[C@H](CO)N1C[C@H](C)[C@H](CN(C)Cc2ccccc2)Oc2ccc(NS(=O)(=O)c3ccc(F)cc3)cc2CC1=O was read as PD-1 reverse act 2.9, MITF inhib -23.9, Hedgehog inh 11.0 and NOMO-1 viab 52.2.
`Cc1cc2ncc(-c3ccccc3)nc2cc1C` gave PD-1 reverse act 3.1, MITF inhib 18.3, Hedgehog inh -152.4 and NOMO-1 viab 19.5.
NS(=O)(=O)c1ccc(NC(=O)CSc2nnc(-c3ccccc3Cl)n2-c2ccccc2)cc1 was read as PD-1 reverse act 0.0, MITF inhib 1.5 and NOMO-1 viab 16.5.
Screening O=C(O)c1nn(-c2ccccc2)c2c1CCc1occc1-2 returned PD-1 reverse act 1.5, MITF inhib 7.0 and NOMO-1 viab 6.6.
Screening COc1ccc(CNC(=O)Nc2ncc([N+](=O)[O-])s2)cc1 returned PD-1 reverse act 6.2, MITF inhib 87.4*, Hedgehog inh 49.4 and NOMO-1 viab 39.3.
Screening CCOC(=O)c1oc2ccccc2c1CO returned PD-1 reverse act -0.4, MITF inhib 27.1, Hedgehog inh 97.2* and NOMO-1 viab 26.5.
For COc1ccc(NC(=O)Nc2ccc3c(c2)C(=O)N([C@H](C)CO)C[C@@H](C)[C@@H](CN(C)Cc2ccc4c(c2)OCO4)O3)cc1 the results were PD-1 reverse act 1.9, MITF inhib 0.9 and NOMO-1 viab 9.4.
For Cn1c(SCC(=O)Nc2ccc(Br)cc2Cl)nnc1-c1ccncc1 the results were PD-1 reverse act -1.2, MITF inhib -10.2 and NOMO-1 viab -6.9.
Screening COc1ccc(C2C3CCc4ccccc4C3=NN2C(=O)c2cccs2)cc1 (stereo not given) returned PD-1 reverse act -2.0, MITF inhib 6.7, Hedgehog inh 22.8 and NOMO-1 viab 34.7.
`O=c1c(Cc2ccccc2OCc2ccccc2)coc2ccccc12` gave PD-1 reverse act -0.3, MITF inhib 16.8, Hedgehog inh 93.0* and NOMO-1 viab 39.5.
For Cc1ccc(C)c(NC(=O)CSc2nc(-c3ccccc3)cc(C(F)(F)F)n2)c1 the results were MITF inhib -2.2 and NOMO-1 viab 27.3.
For COC(=O)c1ccccc1NC(=O)C1CC(c2cc(Cl)c(OC)cc2OC)=NO1 (stereo not given) the results were MITF inhib 28.6 and NOMO-1 viab 46.0.
For C[C@H](CO)N1C[C@H](C)[C@@H](CN(C)C(=O)Nc2ccc(F)cc2)Oc2c(NC(=O)Nc3ccc(C(F)(F)F)cc3)cccc2C1=O the results were MITF inhib -3.7, Hedgehog inh 5.6 and NOMO-1 viab 41.8.
CCOC(=O)c1cnn(-c2ccccc2)c1NC(=O)C(C)(C)C was read as PD-1 reverse act -0.1, MITF inhib 8.8, Hedgehog inh 10.1 and NOMO-1 viab 25.5.
For C[C@@H]1CN([C@H](C)CO)C(=O)Cc2cc(NC(=O)Nc3ccc(F)cc3)ccc2O[C@@H]1CN(C)Cc1ccc(C(=O)Nc2ccccc2N)cc1 the results were PD-1 reverse act -1.2, MITF inhib -4.9 and NOMO-1 viab 97.3*.
O=C(c1ccccc1)c1cccc(N=Cc2c(O)[nH]c(=O)[nH]c2=O)c1 was read as PD-1 reverse act 1.4, MITF inhib -0.3, Hedgehog inh -40.2 and NOMO-1 viab -14.6.
`CCCc1nc2c([nH]1)C(c1cccc(O)c1)C(C#N)=C(N)O2` (stereo not given) gave PD-1 reverse act -2.6, MITF inhib 28.0, Hedgehog inh 19.8 and NOMO-1 viab 23.9.
For O=C(CSc1ccc2ccccc2n1)Nc1ccnc2ccccc12 the results were PD-1 reverse act -4.1, MITF inhib 29.3 and NOMO-1 viab 34.9.
For C[C@@H]1CN([C@@H](C)CO)C(=O)Cc2cc(NC(=O)CCCCCC(=O)Nc3ccccc3N)ccc2O[C@@H]1CN(C)Cc1ccc(Oc2ccccc2)cc1 the results were PD-1 reverse act -0.9, MITF inhib 21.2 and NOMO-1 viab 139.6*.
For c1ccc(CSC23CC4CC(CC(C4)C2)C3)cc1 the results were PD-1 reverse act -3.0, MITF inhib -2.0 and NOMO-1 viab 56.7.
